Data published in PubChem BioAssay (NCI).
Values joined by “and” are separate entries in the source; they are usually repeats but may differ in a detail not shown here. Equal values may be shown once. The panel holds about 83,000 compounds, 20% with a hit somewhere; the sample as a whole holds those more often.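 The test compound was applied at a single concentration to cells in 96-well plates for 48 hours, and percent growth was recorded.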 Values without a mark were called inactive. Active and inactive are the calls of the source. Rule for the calls: active = growth percent below 10; inactive = the rest.

test system: OVCAR-3 ovarian; test: NCI-60 one-dose screen, 48 h (100 = growth as untreated, 0 = no growth, -100 = all killed); conditions: 10 µM unless noted

SMILES | growth
O=C1c2ccccc2C(=O)c2sc(Nc3ccc(Cl)cc3)nc21 | -39.6% (active)
N#CSCC(=O)c1ccc(Cl)cc1 | -25.3% (active)
Cn1c2c(c3ccccc31)CCN1C[C@@H]3CCCC[C@H]3C[C@@H]21 | -74.3% (active)
Oc1c(Br)cc(Cl)cc1C(c1cc(Cl)cc(Br)c1O)C(Cl)(Cl)Cl | 12.7%
Cc1ccc(C(=Nc2ccccc2)N=P(c2ccccc2)(c2ccccc2)c2ccccc2)cc1 | -37.4% (active)
CC1SC(=S)N(c2ccc(Cl)cc2)C1=O (centres undefined) | 93.3% and 97.7%
N#CSCc1ccc(Cl)c(CSC#N)c1 | 46.3%
O=C1OCc2cccc3cccc1c23 | 110%
O=C(O)C1C2CC3C(OC(=O)C31)C2Br (centres undefined) | 110% and 106%
Nc1ccc(SSc2ccc(N)cc2)cc1 | 114%
CCCCCCCCCCCCCCCCN(CC)CC | -58.6% (active)
O=C1NC(=O)/C(=C/C=C/c2ccccc2)S1 | 58.3%
CCCCCCCCCCCCCCCC[N+](C)(CCO)Cc1cnc[nH]1 (centres undefined) | -36.9% (active)
CCC1OC(OC)C=CC1=O (centres undefined) | 95.4%
